Tests used:
Assay in all cases: PBM binding z-score (relative to random genomic background probes); higher = stronger binding; sequences stand for … in GC…GCGATTGACAGCGTAGAATGAAGG
[1] = tested on: PPARg:RXRa DBDmut IVT, anti-RXR (DBD mutation: RXRa K156A/R161A, NR concentration 270 nM, RXRa partner concentration 90 nM)
In short: (§1)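 The probes on custom Agilent 4×180K protein-binding microarrays were double-stranded, with 34-nt variable regions bearing direct-repeat seeds, single-nucleotide variants, half-site ablations and random human genomic background sequences. Incubation lasted 1 h with ligand-free nuclear receptor dimers in PBS pH 7.4, 2% milk, 0.02% Triton X-100, 1 mM DTT, 0.2 mg/mL BSA and 0.4 mg/ml salmon testes DNA. Antibodies against each partner (one per run) detected bound dimers, and fluorescence scans were regression-normalized. Binding z-scores take the random background probes as reference.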

[2] = tested on: PPARg:RXRa IVT, anti-PPARg (NR concentration 270 nM, RXRa partner concentration 90 nM)
In short: as §1

[3] = tested on: PPARg DBDmut:RXRa IVT, anti-PPARg (DBD mutation: PPARg1 K132A/R137A, NR concentration 270 nM, RXRa partner concentration 90 nM)
In short: as §1

[4] = tested on: PPARg DBDmut IVT, anti-PPARg (DBD mutation: PPARg1 K132A/R137A, NR concentration 270 nM)
In short: as §1

[5] = tested on: PPARg homodimer (NR concentration 180 nM)
In short: as §1

[6] = tested on: PXR:RXRa (NR concentration 270 nM, RXRa partner concentration 90 nM)
In short: as §1

[7] = tested on: PXR homodimer (NR concentration 270 nM)
In short: as §1

[8] = tested on: RARa:RXR (NR concentration 270 nM, RXRa partner concentration 90 nM)
In short: as §1

[9] = tested on: RARa homodimer (NR concentration 270 nM)
In short: as §1

[10] = tested on: RARb:RXRa (NR concentration 270 nM, RXRa partner concentration 90 nM)
In short: as §1

[11] = tested on: RARb homodimer (NR concentration 270 nM)
In short: as §1

[12] = tested on: RARg:RXRa (NR concentration 270 nM, RXRa partner concentration 90 nM)
In short: as §1

[13] = tested on: RARg homodimer (NR concentration 270 nM)
In short: as §1

[14] = tested on: RXRa DBDmut IVT, anti-RXR (DBD mutation: RXRa K156A/R161A, NR concentration 90 nM)
In short: as §1

[15] = tested on: RXRa homodimer (NR concentration 180 nM)
In short: as §1

[16] = tested on: THRa:RXRa (NR concentration 90 nM, RXRa partner concentration 90 nM)
In short: as §1

[17] = tested on: THRa homodimer (NR concentration 90 nM)
In short: as §1

[18] = tested on: VDR homodimer (NR concentration 270 nM)
In short: as §1

Row | Sequence | PBM binding z-score [1] | PBM binding z-score [2] | PBM binding z-score [3] | PBM binding z-score [4] | PBM binding z-score [5] | PBM binding z-score [6] | PBM binding z-score [7] | PBM binding z-score [8] | PBM binding z-score [9] | PBM binding z-score [10] | PBM binding z-score [11] | PBM binding z-score [12] | PBM binding z-score [13] | PBM binding z-score [14] | PBM binding z-score [15] | PBM binding z-score [16] | PBM binding z-score [17] | PBM binding z-score [18]
1 | ACTAGTTGGTCAGCTGAGGTCACACTCAATTCGG | 1.55 | 2.58 | 0.716 | -0.0108 | 1.84 | 5.39 | 1.85 | 4.51 | 0.596 | 3.54 | 4.47 | 3.93 | 4.09 | 1.5 | 3.92 | 5.01 | 4.85 | 3.27
2 | ATCGAAAGGTCGACGAGGTGAGAATACACCGTTT | 0.716 | 2.39 | 0.449 | 1.17 | 2.15 | 3.29 | 0.612 | 4.11 | 0.753 | 4.1 | 3.04 | 4.56 | 4.16 | 1.15 | 4.87 | 4.05 | 0.736 | 0.942
3 | ATCTCTAGGTCAAAGTTCAGTGAATCCCGAGGAT | 6.47 | 6.91 | 3.49 | 3.22 | 3.06 | 5.29 | 2.76 | 6.71 | 1.52 | 4.58 | 4.18 | 6.01 | 5.62 | 2.65 | 6.97 | 3.76 | 1.76 | 3.19
4 | ATCGAAAGGTGGACGAGGTGAGTATACACCGTTT | -0.328 | 0.716 | 0.496 | 0.266 | 0.223 | 0.219 | 0.0997 | 0.702 | 0.444 | 0.89 | 0.375 | 0.545 | 0.833 | -0.461 | 0.799 | 1.77 | 0.434 | -0.347
5 | ACTCGGAGGACAGAGGTCAGAGCTACGCCAGTGA | 0.205 | 2.43 | -0.153 | -0.704 | 1.89 | 3.17 | 0.328 | 3.9 | 0.568 | 3.57 | 3.82 | 4.6 | 4.17 | 0.707 | 4.17 | 3.03 | 0.579 | 1.19
6 | CGTCCAAGCTCAGCAGGTCAGTGAAAGCGACGTG | -0.243 | -0.249 | -0.634 | -0.872 | -0.131 | 0.0588 | -0.688 | 0.234 | -0.706 | 1.45 | 1.73 | 0.644 | 1.1 | -0.071 | 0.158 | 0.642 | -0.345 | -0.808
7 | TCATATAGGTTAAAGGTGAAAGTCGGTGTGGTAA | 6.74 | 6.73 | 2.27 | 1.26 | 3.22 | 3.73 | 0.749 | 6.33 | 2.29 | 2.9 | 2.56 | 3.92 | 1.76 | 1.94 | 5.99 | 2.62 | 0.942 | 0.81

Reference: the supplement of paper PMC6555819
